# Test results taken from ChEMBL document CHEMBL3988442, “University of Dundee, Small-Polar-MMV Screening Library” (2021).
# The whole screen tested about 69,000 compounds, of which about 1,000 (1.4%) showed an effect of 50% or more. What follows is part of a selection rich in strong results, with near analogues and random picks from the rest.
# System: Leishmania donovani
# Experiment: Leishmania intramacrophage assay
# Type: functional, organism-based
# Design: scale not given: in the data most compounds retested in dose-response had high values
structure (smiles),measurement,setting,value
Cc1nc(CN2CC[C@H]3[C@@H]2CCC(=O)N3c2cnn(C)c2)cs1.O=C(O)C(F)(F)F,Percent Effect,"30.3 µM, […]",2.736%
CC(C)(C)C(=O)N1CCN(C(=O)Nc2cnn(CC(F)F)c2)CC1,Percent Effect,"30.3 µM, […]",4.989%
O=C(c1cccnc1)N1CCCC(c2ncncc2-c2ccncc2)C1 (stereo not given),Percent Effect,"30.3 µM, […]",1.341%
CCO[C@@H]1CCN(C(=O)c2cnc(C)cn2)[C@@H]1Cc1cnn(C)c1,Percent Effect,"30.3 µM, […]",53.66%
COCCO[C@H]1CCN(C(=O)c2ccc[nH]2)[C@H]1Cc1ccncc1,Percent Effect,"30 µM, 30.03 µM",17.48%
COCCO[C@H]1CCN(C(=O)c2cnccn2)[C@H]1Cc1ccncc1,Percent Effect,"30.3 µM, […]",54.37%
CCO[C@@H]1CCN(C(=O)c2cscn2)[C@@H]1Cc1cnn(C)c1,Percent Effect,"30 µM, 30.03 µM",-2.934%
CCO[C@@H]1CCN(C(=O)N(C)C)[C@@H]1Cc1cnn(C)c1,Percent Effect,"30.3 µM, […]",27.5%
COCCO[C@H]1CCN(C(=O)c2ccsc2)[C@H]1Cc1ccncc1,Percent Effect,"30.3 µM, […]",26.31%
CN(C)S(=O)(=O)N1CC[C@]2(C[C@@H](Oc3cccnc3)CO2)C1.O=C(O)C(F)(F)F,Percent Effect,"30.3 µM, […]",7.751%
Cc1ccc(N2CCCc3sc(C(=O)NCc4ccc(C)o4)nc32)nn1,Percent Effect,"30.3 µM, […]",18.34%
O=C1N(CCc2ccccc2)CCCC1(O)CNCc1ccc(F)cc1 (stereo not given),Percent Effect,"30.3 µM, […]",14.91%
O=C1N(CCC2CCCCC2)CCCC1(O)CNCCc1ccccc1 (stereo not given),Percent Effect,"30.3 µM, […]",74.42%
O=C1N(Cc2ccc(F)c(F)c2)CCCC1(O)CNCC1CCCCC1 (stereo not given),Percent Effect,"30.3 µM, […]",62.26%
O=C1N(CCCc2ccccc2)CCCC1(O)CNCc1ccccc1 (stereo not given),Percent Effect,"30 µM, 30.03 µM",54.86%
C=C(C)CNCC1(O)CCCN(Cc2ccc(F)c(F)c2)C1=O (stereo not given),Percent Effect,"30.3 µM, […]",36.85%
O=C1NCCN1CCNCC1(O)CCCN(CCC2CCCCC2)C1=O (stereo not given),Percent Effect,"30.3 µM, […]",17.71%
O=C1N(CCCc2ccccc2)CCCC1(O)CNCC1CCCCC1 (stereo not given),Percent Effect,"30.3 µM, […]",36.42%
COCCNCC1(O)CCCN(Cc2ccc(F)c(F)c2)C1=O (stereo not given),Percent Effect,"30.3 µM, […]",36.88%
O=C1OCCN1CCNCC1(O)CCCN(CCC2CCCCC2)C1=O (stereo not given),Percent Effect,"30.3 µM, […]",27.13%
Cc1nsc(N2CCc3sccc3C2)n1,Percent Effect,"30.3 µM, […]",14.81%
Cc1cnn(CCCNC(=O)N2CCCCC(N3CCCC3)C2)c1 (stereo not given),Percent Effect,"30 µM, 30.03 µM",26.48%
Clc1cccc(OCCCN2CCOC(Cn3cncn3)C2)c1 (stereo not given),Percent Effect,30 µM,18.78%
CCCn1cc(CN2CCCC2c2nccc(CN(C)C)n2)cn1 (stereo not given),Percent Effect,"30.3 µM, […]",-4.658%
O=C(c1cc(C2CCCCN2C(=O)C2CCC2)n[nH]1)N1CCOCC1 (stereo not given),Percent Effect,"30.3 µM, […]",-8.909%
NC(=O)c1ccc(NC(=O)c2ccncc2F)cn1,Percent Effect,"30.3 µM, […]",52.29%
CCc1cnccc1C(=O)Nc1ccc(C(N)=O)nc1,Percent Effect,"30.3 µM, […]",-9.48%
NC(=O)c1ccc(NC(=O)c2ccncc2Cl)cn1,Percent Effect,"30.3 µM, […]",4.641%
COCC(=O)N1CCCCC1c1nc(C)c2c(n1)N(C1CC1)C(=O)CC2 (stereo not given),Percent Effect,"30.3 µM, […]",6.342%
c1csc(-c2cc(CN3CCN(c4nccs4)CC3)no2)c1,Percent Effect,"30.3 µM, […]",21.99%
Cc1cc(=O)[nH]cc1C(=O)N1Cc2ccccc2N(C)CC1C (stereo not given),Percent Effect,"30.3 µM, […]",-24.09%
Cc1cc(=O)[nH]cc1C(=O)N1CCN(C)c2ccccc2C1,Percent Effect,"30.3 µM, […]",57.95%
Cc1cc(=O)c(C(=O)N2CCN(C)c3ccccc3C2)c[nH]1,Percent Effect,"30.3 µM, […]",-29.42%
COCc1nnc(NC(=O)CN2C(=O)c3ccccc3NC2C(C)C)s1 (stereo not given),Percent Effect,"30.3 µM, […]",33.02%
NC(=O)CCCNC(=O)Cc1cccc(I)c1,Percent Effect,"30.3 µM, […]",7.14%
O=C(NC1CC1)NC(c1ccc(F)cc1)C1CC1 (stereo not given),Percent Effect,"30.3 µM, […]",4.479%
N#Cc1cccc(N2CCCC3(CN(C(=O)c4ccc[nH]4)CCO3)C2)c1 (stereo not given),Percent Effect,"30.3 µM, […]",1.97%
CCC1=N[C@@]2(CC[C@@H]3CN(Cc4ccccc4C)C[C@@H]32)C(=O)N1C.O=C(O)C(F)(F)F,Percent Effect,"30.3 µM, […]",57.66%
CCC1=N[C@@]2(CC[C@@H]3CN(Cc4ccc(C)cc4)C[C@@H]32)C(=O)N1C.O=C(O)C(F)(F)F,Percent Effect,"30.3 µM, […]",15.86%
CCC1=N[C@@]2(CC[C@@H]3CN(Cc4ccccc4C)C[C@@H]32)C(=O)N1.O=C(O)C(F)(F)F,Percent Effect,"30.3 µM, […]",9.963%
CCc1ccc(C2COCCN2C(=O)Nc2ccc(C(N)=O)c(Cl)c2)o1 (stereo not given),Percent Effect,"30.3 µM, […]",-7.006%
CC1=C(C(=O)N2CCCC(Cn3cc(CO)nn3)C2)OCCO1 (stereo not given),Percent Effect,"30.3 µM, […]",-4.102%
Cc1ccccc1-n1cnc(Cl)c1CO,Percent Effect,"30.3 µM, […]",0.1894%
NS(=O)(=O)c1cccnc1Nc1cccc(Cl)c1Cl,Percent Effect,"30.3 µM, […]",7.348%
NS(=O)(=O)c1cccnc1NCc1ccco1,Percent Effect,"30.3 µM, […]",37.64%
NS(=O)(=O)c1cccnc1Nc1c(Cl)cccc1Cl,Percent Effect,"30.3 µM, […]",68.36%
CC1Cc2ccccc2N1C(=O)Cn1nc(-c2cccs2)ccc1=O (stereo not given),Percent Effect,"30.3 µM, […]",31.43%
O=C1CC(c2ccc(C(=O)O)cc2)c2ncn(-c3ccccc3F)c2N1 (stereo not given),Percent Effect,"30.3 µM, […]",26.03%
CC(=O)Nc1nc(C(=O)Nc2ccc(N3CCCCC3)nc2)cs1,Percent Effect,"30 µM, 30.03 µM",56.06%
CC(=O)Nc1nc(C(=O)NCc2ccc(N3CCCC3)nc2)cs1,Percent Effect,30 µM,7.198%
CC(=O)Nc1nc(C(=O)NCc2ccc(N3CCCCCC3)nc2)cs1,Percent Effect,"30 µM, 30.03 µM",27.71%
Cc1cn2c(n1)CCC(NC(=O)CCC(F)(F)F)C2 (stereo not given),Percent Effect,"30 µM, 30.03 µM",-20.9%
COCCc1noc(CN2CCN(c3ccc(OC)cc3)C(=O)C2C)n1 (stereo not given),Percent Effect,"30.3 µM, […]",6.497%
CCc1nnc(CN2CCN(c3cccc(OC)c3)C(=O)C2)o1,Percent Effect,"30.3 µM, […]",85%
COc1cc(CN2CCN(c3cccc(OC)c3)C(=O)C2)cc(OC)c1,Percent Effect,"30 µM, 30.03 µM",-0.5901%
COc1ccc(N2CCN(Cc3nc(CSC)no3)CC2=O)cc1,Percent Effect,"30.3 µM, […]",62.54%
COc1ccc(N2CCN(Cc3nc(CSC)no3)C(C)C2=O)cc1 (stereo not given),Percent Effect,"30.3 µM, […]",-39.19%
CCc1ccc(CN2CCN(c3cccc(OC)c3)C(=O)C2)nc1,Percent Effect,"30.3 µM, […]",11.49%
O=C(Nc1ccccc1F)C1=NN(c2ccccc2)C(=O)CN1,Percent Effect,30 µM,-15.12%
Cc1cc(NCCc2c(C)n[nH]c2C)nc(-c2cccnc2)n1,Percent Effect,"30.3 µM, […]",4.777%
Cn1ccnc1CN(Cc1ccccn1)Cc1ccccc1Cl.O=C(O)CC(O)(CC(=O)O)C(=O)O,Percent Effect,"30.3 µM, […]",10.71%
O=C(Nc1ccc(Cl)cn1)c1cncc(C2CCNCC2)n1,Percent Effect,"30.3 µM, […]",-16.97%
COc1ccccc1C(=O)N1CCN(CCc2scnc2C)CC1,Percent Effect,"30.3 µM, […]",5.837%
CCS(=O)(=O)NCC(=O)Nc1cc(CC(C)(C)C)n[nH]1,Percent Effect,"30.3 µM, […]",-13.95%
Cc1cnn(C2CN(CCOc3cccc(C#N)c3)C2)c1,Percent Effect,"30.3 µM, […]",0.4339%
COc1ccc(C2CCCN2c2ccnc(C)c2Cl)c(OC)c1 (stereo not given),Percent Effect,"30.3 µM, […]",54.95%
COc1ccc(C2CCCN2c2nnc(C)s2)c(OC)c1 (stereo not given),Percent Effect,"30.3 µM, […]",1.461%
COc1ccc(C2CCCN2c2cnccn2)c(OC)c1 (stereo not given),Percent Effect,"30.3 µM, […]",20.05%
CCOc1cc(CNCCCn2ccnc2)cc(Cl)c1OCC,Percent Effect,"30.3 µM, […]",81.44%
COc1cc(CNCCn2ccnc2)cc2c1OCO2.Cl,Percent Effect,"30.3 µM, […]",27.41%
CCOc1ccc(CNCCCn2ccnc2)cc1Cl.Cl.Cl,Percent Effect,"30.3 µM, […]",68.16%
CCOc1cc(CNCCCn2ccnc2)cc(Cl)c1OC,Percent Effect,"30.3 µM, […]",37.96%
COc1ccc(C(=O)NCCCn2ccnc2)c(OC)n1,Percent Effect,"30 µM, 30.03 µM",10.91%
CCOc1ccc(CNCCCn2ccnc2)cc1OC,Percent Effect,"30.3 µM, […]",3.86%
CCOc1ccc(CNCCCn2ccnc2)cc1Br,Percent Effect,"30 µM, 30.03 µM",80.37%
COCCCn1ccc(NC(=O)NCCCn2ccnc2)n1,Percent Effect,"30.3 µM, […]",2.018%
CCOc1ccc(NC(=O)N2CCC(n3cncn3)CC2)cc1Cl,Percent Effect,"30.3 µM, […]",-3.205%
CN(C)C(=O)COCc1nn(C)c2c1CCN(Cc1ccco1)C2.O=C(O)C(F)(F)F,Percent Effect,"30.3 µM, […]",23.44%
O=C(NCC(F)F)c1ccc(S(=O)(=O)N2CCCC(O)C2)cc1 (stereo not given),Percent Effect,"30.3 µM, […]",15.51%
CN(C)Cc1ccc(C(=O)N2CCCC(n3cccn3)C2)cc1 (stereo not given),Percent Effect,"30.3 µM, […]",-1.565%
Cc1nn(C)c(N(C)C)c1CNC1CCc2c(Cl)cccc21.Cl (stereo not given),Percent Effect,30 µM,34.54%
O=C([C@@H](O)Cc1ccccc1)N1CCCn2cncc2C1,Percent Effect,"30.3 µM, […]",13.9%
Cn1ccc(C(=O)Nc2nc(-c3ccc4c(c3)CCO4)cs2)cc1=O,Percent Effect,"30.3 µM, […]",32.33%
O=C(O)C(F)(F)F.O=C(c1cc(C2CC2)on1)N1C[C@@H]2COC[C@]2(COc2cccnc2)C1,Percent Effect,"30.3 µM, […]",50.64%
O=C(O)C(F)(F)F.O=C(c1ccc(F)cc1)N1C[C@@H]2COC[C@]2(COc2cccnc2)C1,Percent Effect,"30.3 µM, […]",16.14%
O=C(COc1ccccc1)N1C[C@@H]2COC[C@]2(COc2cccnc2)C1.O=C(O)C(F)(F)F,Percent Effect,"30.3 µM, […]",29.31%
CC(C)(C)c1cc(CN2C[C@H]3CC[C@@H]2CN(Cc2ccccn2)C3)n[nH]1,Percent Effect,"30.3 µM, […]",4.97%
CC(C)N(C)S(=O)(=O)N(Cc1cccs1)CC1CCCO1 (stereo not given),Percent Effect,"30.3 µM, […]",-50.49%
CC(C)c1cc(NCc2csc(N(C)C)n2)nc(N)n1,Percent Effect,"30.3 µM, […]",41.43%
CC(C)c1nc(CNc2ccc(CNS(C)(=O)=O)cc2)cs1,Percent Effect,"30.3 µM, […]",21.12%
CC(C)c1cc(NCc2csc(C(C)C)n2)nc(N)n1,Percent Effect,"30.3 µM, […]",50.61%
Cn1cc(CN2CCCC3(CCN(C(=O)c4ccccn4)C3)C2)cn1.O=C(O)C(F)(F)F.O=C(O)C(F)(F)F.O=C(O)C(F)(F)F (stereo not given),Percent Effect,"30.3 µM, […]",77.43%
O=C(O)C(F)(F)F.O=C(c1ccccn1)N1CCC2(CCCN(c3nncs3)C2)C1 (stereo not given),Percent Effect,"30.3 µM, […]",54.23%
Cn1cc(CN2CCC3(CC2)CCN(Cc2ccccn2)CC3)cn1,Percent Effect,"30.3 µM, […]",-5.313%
Cn1cc(CN2CCC3(CCCN(Cc4ccccn4)C3)CC2)cn1,Percent Effect,"30 µM, 30.03 µM",51.96%
Cc1cccc(CN2CCC3(CCCN(Cc4cnn(C)c4)C3)C2)n1.O=C(O)C(F)(F)F.O=C(O)C(F)(F)F (stereo not given),Percent Effect,"30.3 µM, […]",37.49%
Cn1cc(CN2CCCC23CCN(C(=O)c2ccccn2)CC3)cn1.O=C(O)C(F)(F)F,Percent Effect,"30.3 µM, […]",-2.86%
O=C(O)C(F)(F)F.O=C(c1ccco1)N1CCCC2(CCN(c3nncs3)C2)C1 (stereo not given),Percent Effect,"30.3 µM, […]",36.42%
Cc1cnc(C(=O)N2CCC3(CCCN(c4nncs4)C3)C2)cn1 (stereo not given),Percent Effect,"30.3 µM, […]",29.83%
Cn1cc(CN2CCCC3(CCN(C(=O)c4cnccn4)C3)C2)cn1.O=C(O)C(F)(F)F.O=C(O)C(F)(F)F (stereo not given),Percent Effect,"30.3 µM, […]",26.24%
